# High-throughput results from PubChem BioAssay.
# SMN2 splice enh: increases expression of the SMN2 splice variant; AID 1458; HEK293 SMN2-luciferase splicing reporter, luminescence, 30-36 h; 210,000 compounds, 2.8% hits; Potency, µM (series often up to 46.1 µM), without a hit: top-dose activity change, positive = activation, hits mostly activators; also: % of control where 0% means no effect; nearly all actives have a fitted effect of over 55% in size
#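 qHTS luciferase splicing reporter: luminescence rises when SMN2 exon 7 is included in transfected HEK293 cells. Compound exposure lasted 30-36 h at 37C, with 4.5 mM final sodium butyrate as control, followed by a ONE-Glo read.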
# Rab9 prom act: activates the Rab9 promoter | Huh7 Rab9 promoter-luciferase reporter, luminescence, 24 h | Potency, µM (top dose mostly 9.22 µM), for inactives: at the highest dose activation, negative = inhibition, usual class: activators | 320,000 compounds, 2.8% hits | AID 485297; also: % of control where 0% means no effect; nearly all actives have a fitted effect of over 60% in size
#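 Promoter activation is measured as luciferase luminescence in Huh7 cells stably transfected with a Rab9 promoter–luciferase construct, following 24 h compound exposure at 37 °C and 10 min reagent incubation at ambient temperature.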
# NPC1 promoter act: activators of NPC1 promoter; Huh7 NPC1 promoter luciferase reporter, 24 h; Potency, µM (titrated, usually from 9.22 µM), for the others: at the highest dose activation, usual class: activators; 320,000 compounds, 2.4% hits; AID 485313; also: % of control where 0% means no effect; nearly all actives have a fitted effect of over 60% in size
#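 Compounds in DMSO were transferred onto Huh7 NPC1-luciferase reporter cells pre-incubated 2 h; after 24 h at 37 °C, Amplite reagent was dispensed and luminescence recorded 10 min later.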
# ELG1 genotoxic: induces genotoxicity in HEK293T cells with luciferase-tagged ELG1; HEK293T ELG1-luciferase reporter, luminescence, 16 h; Potency, µM (series often up to 46 µM), for the others: top-dose activity change, positive = activation, most hits filed as activators; 330,000 compounds, 1.3% hits; also: % of control where 0% means no effect; nearly all actives have a fitted effect of over 60% in size
#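 DMSO vehicle served as control against compound-treated ELG1-luciferase HEK293T cells; exposure lasted 16 hr at 37 °C and 5% CO2, followed by ONE-Glo luminescence detection after 30 min.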
# FLuc counter: firefly luciferase modulation, counter-screen for miR-21 project. P08659. purified FLuc, Km substrates, luminescence inhibition. Potency, µM (highest dose often 57.5 µM), inactives show at the highest dose activity change, negative = inhibition, hits mostly inhibitors. 360,000 compounds, 6.9% hits. AID 588342;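 also: plate controls were vehicle for no effect and reference inhibitor for full effect; nearly all actives have a fitted effect of over 55% in size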
# Target sequence (P08659 whole entry, looked up): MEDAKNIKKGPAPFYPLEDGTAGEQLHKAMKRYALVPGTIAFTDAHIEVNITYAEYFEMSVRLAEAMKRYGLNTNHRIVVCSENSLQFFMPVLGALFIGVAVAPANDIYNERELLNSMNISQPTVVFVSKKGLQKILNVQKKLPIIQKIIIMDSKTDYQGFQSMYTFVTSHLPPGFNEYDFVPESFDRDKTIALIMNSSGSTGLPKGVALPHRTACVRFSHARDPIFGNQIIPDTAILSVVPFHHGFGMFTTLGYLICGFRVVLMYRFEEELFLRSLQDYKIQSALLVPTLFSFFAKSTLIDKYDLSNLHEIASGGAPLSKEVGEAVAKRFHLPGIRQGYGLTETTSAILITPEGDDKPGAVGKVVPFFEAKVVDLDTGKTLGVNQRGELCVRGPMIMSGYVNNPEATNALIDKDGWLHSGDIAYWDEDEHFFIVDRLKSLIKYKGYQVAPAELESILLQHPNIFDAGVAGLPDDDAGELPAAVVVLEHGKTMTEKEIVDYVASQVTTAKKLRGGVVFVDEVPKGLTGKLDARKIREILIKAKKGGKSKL
#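 Biochemical qHTS of compounds, final roughly 60 µM downward over six points, against 10 nM purified firefly luciferase using Km concentrations of substrates (10 uM D-luciferin, 10 uM ATP) in Tris acetate pH 7.5 buffer; luminescence output.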
# * marks the source's active call; other numbers are inactive results; u = inconclusive; x = not tested or not shown; [ ] = another dose, or the depositor's remark. The list is not random: actives were taken first. Their share in the collection is about 7.5%. Calls follow the shape of the dose curve; as a rule, active = well fitted curve in the direction sought with a large enough effect; inconclusive = small, poorly fitted or top-dose-only effect, or another doubt; inactive = no such curve, though single readings can be large; an effect the other way counts as inactive or inconclusive. Potency is read from the fitted curve at half-maximal effect.
SMILES,SMN2 splice enh,Rab9 prom act,NPC1 promoter act,ELG1 genotoxic,FLuc counter
O=C(O)Cc1ccc(OCc2ccc(Cl)nc2)cc1,-3%,1%,9%,-10%,15µM*
Cc1csc(NC(=O)c2cn3ccccc3n2)n1,0.63µM*,u,u,0.73µM*,2.1µM*
COc1cc(C)ccc1OCc1cc(C(=O)N2CCCCCC2)no1,x,22%,18%,2%,u
c1ccc(-c2cc(-c3ccc(N4CCOCC4)cc3)nc3ccccc23)cc1,-7%,-1%,1%,9%,15µM*
CCN(c1ccccc1)c1ncnc2c1cnn2-c1ccccc1,-59%,u,u,21µM*,19µM*
CC(=O)c1ccc(N2CCN(C(=O)c3ccco3)CC2)c(F)c1,2.8µM*,u,u,u,-23%
CCOC(=O)C1=C(O)c2ccccc2C(=O)/C1=C\c1ccc(C)cc1,-34%,14%,0%,7%,6.7µM*
COc1ccc(CNC(=O)N2CCN(C(=O)c3ccccc3)CC2)cc1,x,-3%,3%,1%,-4%
C/C(=N\NC(=O)c1ccncc1)c1cc2ccccc2o1,15%,-3%,-1%,-5%,-9%
COC(=O)C/C=C/[C@@H](C)[C@@H](Cc1ccccc1Br)OC,5%,x,x,x,x
Clc1ccc(-n2ncc3c(NCc4cccs4)ncnc32)cc1,-57%,5%,3%,-5%,4%
Cc1ccc(/C=N/Nc2nc3ccccc3s2)o1,2µM*,u,u,0.82µM*,0.85µM*
Cn1sc(NC(=O)c2ccc(Cl)cc2)nc1=O,u,3.5µM*,4µM*,u,2.4µM*
O=C(O)COc1ccc(C(=O)c2ccccc2)cc1,x,-6%,-2%,0%,u
COC(=O)c1sc(NC(=O)c2c(C)noc2C)nc1C,x,-2%,6%,u,24µM*
CCC(=O)N1c2ccccc2[C@@H](N(C(C)=O)c2ccccc2)C[C@H]1C,7.9µM*,14%,2%,23µM*,0%
COc1ccc(-c2cn3cc(C)ccc3n2)cc1OC,4µM*,0.63µM*,1µM*,1µM*,0.85µM*
CCC(C)NC(=O)c1sc2nc(C)c(C(=O)Nc3ccc(C)cc3C)c(-c3ccc(NC(C)=O)cc3)c2c1N (configuration not stated),-12%,x,x,x,-9%
O=C(Nc1nc2ccccc2[nH]1)c1ccccc1,4µM*,1.6µM*,u,0.52µM*,1.5µM*
COc1cc(Cl)c(C)cc1NC(=O)CC1CCCC1,x,-1%,-1%,1%,1%
O=C(COC(=O)c1ccc(O)cc1O)Nc1ccc2c(c1)OCCO2,x,-2%,0%,u,15µM*
COCCCNC(=S)NNC(=O)c1ccc2c(c1)OCO2,-2%,13%,28%,1%,0%
CCOc1ccc(S(=O)(=O)Nc2nc3ccccc3nc2Nc2ccc(N3CCOCC3)cc2)cc1,-2%,-5%,-3%,-4%,11µM*
CCOC(=O)c1ccc(-c2ccc(/C=C(\C#N)c3nc4ccc(C)cc4[nH]3)o2)cc1,-4%,x,x,x,-12%
Cc1ccc2oc(-c3ccc(NC(=O)c4ccc5c(c4)OCO5)cc3)nc2c1,-10%,14%,2%,13%,u
SMILES,SMN2 splice enh,Rab9 prom act,NPC1 promoter act,ELG1 genotoxic,FLuc counter
COCCN1Cc2cccc(C(=O)Nc3ccc4c(c3)OCCO4)c2C1=O,-19%,0%,0%,u,21µM*
CNc1ccc(/C=C2\COc3ccccc3C2=O)cc1[N+](=O)[O-],10%,u,25%,4%,1.9µM*
O=C(Cc1ccccc1F)Nc1nc2ccccc2[nH]1,18%,22%,11%,10%,-17%
O=C(N/N=C/C=C\c1ccccc1[N+](=O)[O-])c1ccncc1,-27%,-10%,2%,0%,-2%
CCOC(=O)C1CCN(C(=O)/C=C/c2ccccc2)CC1,11µM*,1.1µM*,1.4µM*,14%,24µM*
CC1CCCN(C(=S)NC2CCCC2)C1 (configuration not stated),-2%,1%,-2%,2%,4%
COc1cccc(NC(=O)Nc2nccc(C)n2)c1,x,0.56µM*,1.3µM*,u,1.2µM*
CCN1C(=O)S/C(=C/c2ccsc2)C1=O,-18%,25%,3%,u,u
CCCc1nc2nc(C)c(NS(=O)(=O)c3ccc(C(C)(C)C)cc3)c(=O)n2[nH]1,x,1%,1%,0%,-9%
CCOc1ccc(S(=O)(=O)N(CC)CC(=O)NCc2cccnc2)cc1,x,1%,0%,-3%,4%
CC(C)COC(=O)/C(C#N)=C\c1ccc(-c2ccccc2Cl)o1,-2%,x,x,x,u
CC(C)(C)CC(=O)Nc1ccc(Nc2ccccc2)cc1,-6%,3.2µM*,28%,11%,12µM*
c1ccc(COc2cccc(CNCc3ccccn3)c2)cc1,-15%,11%,1%,1%,u
Cc1cccc(-c2nc3sc(C)cc3c(=O)o2)c1,x,13%,23%,12%,2.7µM*
Cc1c(OCC(=O)N(C)C)ccc2c3c(c(=O)oc12)CCCCC3,1%,1%,4%,3%,-8%
O=C(Nc1ccc(F)c(Cl)c1)c1cccnc1,x,8%,7%,10%,2%
CCN1CCN(Cc2ccc(NC(=O)c3cc(NC(=O)N4CCNC4=O)cc(OC)c3)cc2C(F)(F)F)CC1,x,-4%,0%,-19%,-12%
CCN1CCN(c2ncnc3c2cnn3-c2ccc(C)cc2)CC1,x,x,x,x,11µM*
O=C(O)COc1ccc(OCCNC[C@H](O)COc2ccccc2)cc1,2%,x,x,x,x
Cc1nn(Cc2cccc(F)c2)c(C)c1NC(=O)c1ccc(COc2ccccc2Cl)cc1,-67%,3%,-3%,-24%,4%
Cc1cc(Cl)ccc1OCCCC(=O)NNC(=O)c1ccncc1,x,2%,-2%,-1%,u
CC(=O)N1CCc2c(sc(NC(=O)c3ccc([N+](=O)[O-])o3)c2C#N)C1,11µM*,4µM*,u,u,u
CC(C)Oc1ccc(C(=O)N/N=C/c2ccc(-c3ccc(S(=O)(=O)Nc4ncccn4)cc3)o2)cc1,7%,10%,7%,-1%,27µM*
Cc1c2c(nc3ccccc13)CCC(C(C)(C)C)C2 (configuration not stated),u,19%,23%,15%,12µM*
Cc1nonc1NC(=O)CSc1nc2ccccc2o1,x,6%,-3%,0%,-2%
COc1ccc(/C=C/c2nc3ccccc3n2C)cc1,0.32µM*,u,u,u,0.13µM*
NC(=O)c1ccc(C(F)(F)F)n(Cc2cccc(Cl)c2)c1=O,-11%,0%,-1%,-5%,-1%
